# Peg3 prom inh: reduces Peg3 promoter-driven luciferase expression in HeLa | HeLa PEG-Prom luciferase reporter, luminescence, overnight | inhibition, % at 20 µM | 360,000 tested, 1.7% active | AID 588405;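 active means inhibition of at least 50% at 20 µM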
# TROY NFkB inh: inhibitors of TROY-dependent NF-kB signaling; Q293 LMP1-TROYcd NF-kB luciferase reporter, 4 h; inhibition, % at 10 µM; 360,000 tested, 0.98% active; AID 1347056;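 active means compounds whose plate-normalised and pattern-corrected inhibition of the luciferase reporter signal at the single screening dose is 50% or more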
# EBV LMP1 NFkB: Epstein-Barr LMP1 NF-kappaB reporter inhibition | LMP1-induced NF-kappaB luciferase reporter cells, luminescence | inhibition, % at 12.5 µM | 350,000 tested, 0.69% active | AID 504558; in the data active means inhibition above about 41%; inconclusive means no clear call, values can overlap the other calls;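 further: 0% = neutral control wells and 100% = reference inhibitor control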
# TWEAK-Fn14 inh: blocks TWEAK-Fn14 interaction in a reporter cell assay; TWEAK-stimulated Fn14 reporter cells, luciferase luminescence, 8 h; inhibition, % at 10 µM; 360,000 tested, 2% active; AID 1159606; in the data active means inhibition above about 50%
# HIF-2a block: blocks HIF-2a reporter activity | 786-0 RCC cells HIF-2a reporter, luciferase luminescence, overnight | inhibition, % at 18.8 µM | 360,000 tested, 0.72% active;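 active means inhibition of the luminescence signal of 40% or more relative to plate controls, in a single-dose primary screen at 18.75 µM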
# MITF TRPM1 inh: MITF TRPM1 promoter inhibition in SK-MEL-5 cells. SK-MEL-5 TRPM1 promoter luciferase, 24 h. inhibition, % at 12.5 µM. 330,000 tested, 0.83% active. AID 488899;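 active means mean inhibition across replicates of 60% or more, whatever share of single replicates reaches that level; inconclusive means some that reach 60%, reason not given; inactive means mean inhibition across replicates below 60%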
# Starred values were filed as active, the others as inactive; ? = inconclusive; · = no result shown. Sampled rows, rich in hits. Any-hit rate of the full collection: about 4%.
SMILES,Peg3 prom inh,TROY NFkB inh,EBV LMP1 NFkB,TWEAK-Fn14 inh,HIF-2a block,MITF TRPM1 inh
CC(=O)Nc1cccc(NC(=O)c2ccc([N+](=O)[O-])cc2Cl)c1,4,-10,-1,11,-5,-4
O=C(NCCc1ccccc1)c1ccc2nccnc2c1,29,57*,50*,93*,12,30
COc1cc(/C=C/C(C)=NNc2ccccc2)ccc1O,-10,8,2,19,13,1
COC(=O)CC1CC2(C(=O)OC)c3[nH]c4ccccc4c3CCN2C1=O (stereo not given),13,10,·,16,10,·
Cc1ccc(-c2nc3n(n2)Cc2ccccc2-3)cc1,-8,58*,15,94*,15,48
COc1ccccc1N1CCN(c2nnc(-c3ccc(F)cc3)c3ccccc23)CC1,34,34,24,43,10,11
O=S1(=O)CCOC[C@H](Cc2ccccc2)N1Cc1cccc(C(F)(F)F)c1,18,12,5,-1,19,-5
CCCCC(=O)N(C)c1c(CC)nc2c(OCC(=O)c3ccc(Cl)cc3Cl)cccn12,14,-12,·,-6,2,·
COc1ccccc1-n1c(SCC(=O)Nc2ccc(NC(C)=O)cc2)nc2c([nH]c3ccccc32)c1=O,-1,-2,-9,-3,18,30
CC(CNC(=O)CC[C@H]1O[C@@H](n2cnc3c(NC(=O)c4ccccc4)ncnc32)[C@H](O)[C@@H]1O)c1ccccc1 (stereo not given in full),-6,3,·,-19,-8,·
CN(C)c1cccc(NC(=O)C2Cc3c(-c4ccccc4Oc4ccccc4)ccnc3O2)c1 (stereo not given),31,25,·,8,23,·
CCOc1ccccc1NC(=O)c1cccc(NC(=O)c2ccco2)c1,14,-15,3,88*,-18,4
C/C(Cl)=C\Cn1c(NCCc2ccccc2)nc2c1c(=O)n(C)c(=O)n2C,2,50*,31,54*,-3,7
CCCCNC(=S)N(C)/N=C/c1c(F)c(F)c(F)c(F)c1F,71*,-9,8,-108,19,6
O=C(O)c1ccc(NC2=C/C(=N/S(=O)(=O)c3cccs3)c3ccccc3C2=O)cc1,-4,60*,-6,98*,13,·
Cc1ccc(C)c(NC(=O)CN(C)C(=O)COc2cccc3c2OC(C)(C)C3)c1,11,-16,-3,-3,10,6
Cc1ccc(S(=O)(=O)NC(=O)NC(C)c2ccc(F)cc2)cc1 (stereo not given),-8,9,1,3,11,9
O=C(NCCc1ccccc1)C(=O)NCC1CCCN1S(=O)(=O)c1cccs1 (stereo not given),16,7,2,-4,-12,1
CCN(CC)S(=O)(=O)c1ccc(Cl)c(NC(=S)NC(=O)C2CCCC2)c1,36,55*,7,56*,12,16
Cc1ccsc1/C=N/NC(=O)Cc1ccc(Cl)cc1,-11,-1,-4,90*,-37,-17
CCOC(=O)CSc1ccc(C(=O)N2CCN(C)CC2)cc1[N+](=O)[O-],104*,5,-3,-15,2,-9
O=C(N/N=C/c1ccc2c(c1)OCO2)c1ccc2c(c1)OCO2,-172,-53,-17,10,-175,-54
O=C1NC[C@H](CCCCN2C[C@H](Cc3ccccc3)N(CCc3ccc(O)cc3)C(=O)C2=O)N(CCC2CCCCC2)C1=O,·,-1,·,-10,-3,·
COc1ccc(CCNC(=O)COC(=O)Cn2cnc3c2c(=O)n(C)c(=O)n3C)cc1,4,-4,0,10,-9,-5
Cc1ccc(N2C(=O)C3C4C=CC(CC4)C3C2=O)cc1[N+](=O)[O-] (stereo not given),3,-5,-4,-1,4,-2
SMILES,Peg3 prom inh,TROY NFkB inh,EBV LMP1 NFkB,TWEAK-Fn14 inh,HIF-2a block,MITF TRPM1 inh
CN(NS(=O)(=O)c1ccc(Br)cc1)c1nc(C(F)(F)F)nc2ccccc12,33,58*,7,18,13,8
Cc1cc(N2CCN(C)CC2)nc2ccc(NC(=S)N3CCCCC3)cc12,-59,54*,-3,-8,-48,-17
C=C[C@](C)(CC[C@@]1(C)C(C)CC(OC2OC(C)C(OC3OC(COC(C)=O)C(O)C(O)C3O)C(O)C2O)[C@@]2(C)C(C)=CCCC12)OC1OC(C)C(O[C@@H]2O[C@@H](C)C(O)C(O)[C@H]2O)C(O)C1O (stereo not given in full),-22,0,14,-1,9,0
Cc1nc(NC(=O)c2ccco2)sc1-c1csc(Nc2ccc(Cl)cc2)n1,35,-15,-38,18,6,31
CCCNC(=O)NS(=O)(=O)c1ccc(Cl)cc1,-2,-3,58*,2,8,-2
Cc1cccnc1C(NC(=O)C1CCN(Cc2cn(C)c3ccccc23)CC1)c1ccc(Cl)cc1 (stereo not given),105*,12,·,20,2,·
COc1ccccc1Cc1c(-c2ccc(Cl)cc2)nc2c(C)cc(Br)cn12,48,25,·,60*,-51,·
Cc1ccc(NC(=O)c2cccnc2C(=O)O)nc1,-6,-2,19,15,-17,3
COc1cccc(NC(=O)C2(C)CCN2C(=O)Cc2cccc3ccccc23)c1 (stereo not given),15,2,·,9,6,·
Cc1ccc(C(=O)Nc2ccc(N3CCN(S(C)(=O)=O)CC3)cc2)cc1C,-27,-41,-11,-18,-39,-12
Oc1ccc(/C=N/Nc2nc(-c3ccc(Cl)cc3)cc(C(F)(F)F)n2)cc1,31,45,-2,79*,-140,0
O=C(/C=C/c1ccccc1)NC(NC(=S)Nc1cccc(O)c1)C(Cl)(Cl)Cl (stereo not given),24,47,6,56*,16,10
COc1cccc2sc(N(CCCN(C)C)C(=O)c3ccc(S(=O)(=O)N4CCCc5ccccc54)cc3)nc12,54*,-3,-9,4,10,19
COc1ccc(/C(CC2OC(=O)c3ccccc32)=N\NC(N)=O)cc1 (stereo not given),-1,-16,65*,2,5,4
COc1ccc(CC(=O)Nc2nc(-c3ccccc3)c(C(C)=O)s2)cc1OC,20,21,5,57*,13,18
O=C1/C(=C\c2ccc(Cl)c(Cl)c2)CN(C(=O)CCN2CCOCC2)C/C1=C/c1ccc(Cl)c(Cl)c1,98*,78*,2,107*,94*,118*
Cc1ccc(C2=NNC(c3cccc(F)c3)S2)cc1 (stereo not given),-48,54*,26,65*,-33,21
C[C@H]1COC(=O)CC/C=C\C[C@H](CC(=O)N(CCO)Cc2ccccc2)C(=O)N1,-12,0,-9,4,13,-22
CCOc1ccc(-c2nc(CSCC(=O)NC3CC3)c(C)o2)cc1,-16,8,15,8,-28,24
Clc1ccc(Cn2ncc3c(N4CCCCC4)ncnc32)cc1,-21,12,-5,22,-37,-4
Cc1cc(C)cc(OCC(=O)N(Cc2ccc(N(C)C)cc2)C2CCS(=O)(=O)C2)c1 (stereo not given),18,4,3,-17,10,14
O=C(CCCCl)Nc1nc(-c2ccc3c(c2)OCCO3)cs1,-209,24,-18,51*,-174,-90
COc1ccc(-c2cc3nc(NCc4ccc(NC(C)=O)cc4)n(C)c(=O)c3s2)cc1OC,-3,19,·,-38,-4,·

# High-throughput results (PubChem BioAssay)
